Assay outcomes: PubChem, several laboratories
PRMT1 FP inh – blocks human protein arginine methyltransferase 1; Q99873; AID 652257; 370,000 tested, 1.3% active; recombinant PRMT1, activity-based probe fluorescence polarization; inhibition, % at 2.79 µM;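 active = inhibition above about 21% made by adding two undisclosed values, limit read from the data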
NOD2-RIPK2 inh – inhibitors of human NOD2-RIPK2 interaction | 360,000 tested, 0.38% active | CHO BLA complementation NOD2-RIPK2, CCF4 ratio | inhibition, % at 4.98 µM; in the data active = inhibition above about 21%
Target sequence (O43353 whole entry, looked up): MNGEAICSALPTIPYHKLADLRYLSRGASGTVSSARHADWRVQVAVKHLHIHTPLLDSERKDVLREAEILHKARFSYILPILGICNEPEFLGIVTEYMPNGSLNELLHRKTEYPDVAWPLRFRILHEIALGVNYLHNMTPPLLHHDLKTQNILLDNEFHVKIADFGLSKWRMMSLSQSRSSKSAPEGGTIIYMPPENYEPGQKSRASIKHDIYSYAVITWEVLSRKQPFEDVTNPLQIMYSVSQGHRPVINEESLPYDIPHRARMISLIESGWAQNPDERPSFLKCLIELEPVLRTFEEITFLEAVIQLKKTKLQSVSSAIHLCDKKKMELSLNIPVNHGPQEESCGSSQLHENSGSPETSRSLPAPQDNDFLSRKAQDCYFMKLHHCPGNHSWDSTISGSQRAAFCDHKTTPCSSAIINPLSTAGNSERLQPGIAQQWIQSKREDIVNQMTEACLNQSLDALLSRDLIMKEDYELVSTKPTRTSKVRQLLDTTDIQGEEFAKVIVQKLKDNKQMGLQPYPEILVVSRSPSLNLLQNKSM
Exocytosis inh – lytic granule exocytosis inhibition | TALL-104 LAMP-1 surface exposure, flow cytometry; cells stimulated with thapsigargin and PMA | inhibition, % at 10 µM | 360,000 tested, 0.66% active;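 active = inhibition above about 55%, limit read from the data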
TLR4 MyD88 comp – TLR4-MyD88 interaction inhibition in cells | O00206+Q99836 | HeLa CL3-4 TLR4/MyD88 BLA complementation, FRET ratio | inhibition, % at 8.4 µM | 200,000 tested, 0.18% active | AID 861; in the data active = inhibition above about 25%
ABHD5 PLIN5 PPI – blocks binding of human ABHD5 to perilipin-5; Q00G26+Q8WTS1; Split G. princeps luciferase complementation, luminescence, 4 h; inhibition, % at 4 µM; 360,000 tested, 0.78% active; AID 602281;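 active = inhibition above the mean inhibition across every tested compound plus 3 SD, cut at about 22% in these data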
TLR9-MyD88 inh – TLR9-MyD88 interaction inhibition | Q9NR96+Q99836 | CHO BLA complementation TLR9-MyD88, CCF4 FRET ratio | inhibition, % at 4.98 µM | 340,000 tested, 0.21% active | AID 504734;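 active = inhibition above the mean over all tested compounds plus 3 SD, cut at about 21% in these data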
TLR9-MyD88 cf – TLR9-MyD88 interaction inhibition, confirmation | inhibition, % at 4.98 µM | shares compounds with TLR9-MyD88 inh | 680 tested, 51% active | CHO TLR9/MyD88 BLA complementation, CCF4 FRET ratio;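 active = mean inhibition across three repeats above about 21% taken from the earlier screen, limit read from the data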;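 note: blue over green emission ratio reports constitutive TLR9 MyD88 association via BLA complementation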
BLA nonselective – beta-lactamase reporter inhibition, counter-screen artifact | shares compounds with TLR9-MyD88 inh | CHO-BLA cells, CCF4 FRET ratio, BLA reporter | inhibition, % at 4.98 µM | 680 tested, 7% active | AID 540251;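 active = mean inhibition above a 50% cutoff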;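 note: counterscreen of TLR9-MyD88 hits on CMV-driven BLA in CHO-K1 cells; higher means less blue over green ratio so more BLA blockade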
TLR9 CHO tox – CHO cell toxicity counter-screen for TLR9-MyD88 inhibitors; shares compounds with TLR9-MyD88 inh; TLR9-MyD88 CHO cells cytotoxicity, luminescence; inhibition, % at 4.98 µM; 680 tested, 39% active; AID 588336; in the data active = inhibition above about 11%
A number is an active result; 0 = inactive; - = no result shown. Shown are actives, neighbours in structure and some others; about 2.6% of the full set was active somewhere.

SMILES	PRMT1 FP inh	NOD2-RIPK2 inh	Exocytosis inh	TLR4 MyD88 comp	ABHD5 PLIN5 PPI	TLR9-MyD88 inh	TLR9-MyD88 cf	BLA nonselective	TLR9 CHO tox
O=C(COC(=O)/C=C/c1ccc(Cl)cc1)Nc1ccc2[nH]c(=O)[nH]c2c1	0	0	0	-	0	23	0	0	13
O=C(Cn1cc(COc2ccccc2[N+](=O)[O-])nn1)c1ccc(O)cc1	0	0	0	-	0	0	-	-	-
O=C1Cc2ccccc2C(=O)N1c1ccccc1	0	0	0	-	0	31	42	0	0
CN=C1SC(CC(=O)NCCc2ccc(OC)c(OC)c2)C(=O)N1C (configuration not stated)	0	0	0	0	0	0	-	-	-
O=C(NCc1cccc(F)c1)c1cccc2c1C(=O)c1ccc(N3CCC(Cc4ccccc4)CC3)cc1S2(=O)=O	-	21	0	-	0	50	44	0	0
COc1ccc2c(c1)C(NC(=O)C(F)(F)F)CC21CCCCC1 (configuration not stated)	0	-	-	-	-	-	-	-	-
CN=C1NC(=O)/C(=C\c2cc(C)n(-c3ccccc3F)c2C)S1	0	-	-	-	-	-	-	-	-
COC(=O)C[C@@H]1CC[C@H]2[C@@H](COc3ccc(NC(=O)Nc4ccc(C)cc4)cc3C(=O)N2C)O1	0	-	-	-	-	-	-	-	-
Cc1ccsc1C(=O)OCC(=O)NC1CCCCC1	0	0	0	-	0	21	0	0	0
O=C(NCc1ccco1)c1cccc2c1C(=O)c1ccc(N3CCC(Cc4ccccc4)CC3)cc1S2(=O)=O	-	32	0	-	0	27	37	0	0
COc1ccc(OCC(O)CNC(=O)/C=C/c2cccc([N+](=O)[O-])c2)cc1 (configuration not stated)	0	0	0	0	0	23	0	0	0
CC(OC(=O)/C(C#N)=C/c1ccc(N(C)C)cc1)C(=O)NCc1ccco1 (configuration not stated)	0	0	0	-	0	24	0	0	0
O=C(NCc1ccco1)c1cccc2c1C(=O)c1ccc(/C=C/c3ccccc3)cc1S2(=O)=O	29	0	0	-	0	30	47	52	12
COC(=O)[C@H](C(C)C)N(CCCc1cn(Cc2ccc(C)cc2)nn1)S(=O)(=O)c1ccc(F)cc1Br	0	-	-	-	-	-	-	-	-
CCN(CC)c1ccc(C=NNC(=O)c2cc(-c3ccc(C)c(C)c3)n[nH]2)c(O)c1	0	-	-	-	-	-	-	-	-
COc1ccc(/C=C/C(=O)NC(=S)Nc2ccc(S(=O)(=O)Nc3ccc(OC)nn3)cc2)cc1	0	0	0	0	0	27	0	0	0
O=C(NCc1cccc(C(F)(F)F)c1)c1cccc2c1C(=O)c1ccc(N3CCC(Cc4ccccc4)CC3)cc1S2(=O)=O	-	0	0	-	0	31	45	0	0
N#CCC[C@@H]1CC[C@]2(CCCN(C(=O)C3CCCC3)C2)O1	0	-	-	-	-	-	-	-	-
Cc1c(O)ccc2c(CN3CCN(CCO)CC3)cc(=O)oc12	0	0	0	0	0	27	0	0	0
CCCn1c(SCC(=O)N(C2CCCCC2)C2CCS(=O)(=O)C2)n[nH]c1=O (configuration not stated)	0	0	0	-	0	0	-	-	-
O=c1c2cc(C(F)(F)F)ccc2sn1-c1ccccc1	71	0	0	-	0	23	26	0	58
Cc1cccc(NC(=S)NC2CCCC2)n1	0	0	0	0	0	0	-	-	-
O=S(=O)(N[C@H]1CCCC[C@@H]1N1CCOCC1)c1ccc(Cl)cc1	0	-	-	-	-	-	-	-	-
COC(=O)C1=C(C)N(Cc2ccc(C(F)(F)F)cc2)C(=NCc2cc(OC)c(OC)c(OC)c2)NC1c1cccc(Cl)c1 (configuration not stated)	0	-	-	-	-	-	-	-	-
O=C(COC(=O)c1cccc(Br)c1)Nc1ccc2[nH]c(=O)[nH]c2c1	0	0	0	-	0	21	0	0	0
Cc1ccc(N2C(=O)NC(NS(=O)(=O)c3ccc(C)cc3)(C(F)(F)F)C2=O)cc1 (configuration not stated)	0	0	0	-	0	21	0	0	0
